HSV augment: increases HSV replication in cells; HSV replication augmentation in cells, fold increase; maximum fold increase; actives 0.005% (n = 220,000); in the data active = maximum fold increase above about 1.5; inconclusive = no clear call, values can overlap the other calls; tested in PC3 cells
Arbovirus inh: arbovirus infection inhibition | arbovirus infection cell-based antiviral screen | inhibition, % at 10 µM | actives 0.37% (n = 200,000) | AID 1251; in the data active = inhibition above about 30%
ROMK primary: modulates human ROMK potassium channel activity; Tet-inducible ROMK, thallium flux fluorescence; actives lie on both sides; AID 1918; actives 2% (n = 130,000); B-score at 10 µM;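 active = signal ratio slope over the read window, or its plate-corrected B-score, at least 3 SD from the plate mean, either direction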;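 also: B-score of the F/F0 ratio slope over 7 to 12 s after thallium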
Measles CPE: protection of cells from measles virus; Measles virus-infected cells, CPE protection, absorbance; protection (pct of control), % at 4 µM; actives 1.5% (n = 140,000); AID 841; in the data active = protection mostly above about 24%, no sharp cut-off; inactive = mostly below about 26%
KCC2 mod: modulators of human KCC2 chloride dependent transport. B-score of Tl+ flux slope (higher = more flux/activation; lower = inhibition) at 10 µM. AID 1456. Q9H2X9. actives 2.2% (n = 190,000). KCC2 cells, thallium flux FluoZin-2 fluorescence;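 active = thallium flux slope and its plate-corrected score both differing from the plate sample mean at a set confidence after two filtering rounds, in either direction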;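 also: slope of fluorescence scaled to starting intensity during 10 to 20 s after thallium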
Target sequence (Q9H2X9 whole entry, looked up): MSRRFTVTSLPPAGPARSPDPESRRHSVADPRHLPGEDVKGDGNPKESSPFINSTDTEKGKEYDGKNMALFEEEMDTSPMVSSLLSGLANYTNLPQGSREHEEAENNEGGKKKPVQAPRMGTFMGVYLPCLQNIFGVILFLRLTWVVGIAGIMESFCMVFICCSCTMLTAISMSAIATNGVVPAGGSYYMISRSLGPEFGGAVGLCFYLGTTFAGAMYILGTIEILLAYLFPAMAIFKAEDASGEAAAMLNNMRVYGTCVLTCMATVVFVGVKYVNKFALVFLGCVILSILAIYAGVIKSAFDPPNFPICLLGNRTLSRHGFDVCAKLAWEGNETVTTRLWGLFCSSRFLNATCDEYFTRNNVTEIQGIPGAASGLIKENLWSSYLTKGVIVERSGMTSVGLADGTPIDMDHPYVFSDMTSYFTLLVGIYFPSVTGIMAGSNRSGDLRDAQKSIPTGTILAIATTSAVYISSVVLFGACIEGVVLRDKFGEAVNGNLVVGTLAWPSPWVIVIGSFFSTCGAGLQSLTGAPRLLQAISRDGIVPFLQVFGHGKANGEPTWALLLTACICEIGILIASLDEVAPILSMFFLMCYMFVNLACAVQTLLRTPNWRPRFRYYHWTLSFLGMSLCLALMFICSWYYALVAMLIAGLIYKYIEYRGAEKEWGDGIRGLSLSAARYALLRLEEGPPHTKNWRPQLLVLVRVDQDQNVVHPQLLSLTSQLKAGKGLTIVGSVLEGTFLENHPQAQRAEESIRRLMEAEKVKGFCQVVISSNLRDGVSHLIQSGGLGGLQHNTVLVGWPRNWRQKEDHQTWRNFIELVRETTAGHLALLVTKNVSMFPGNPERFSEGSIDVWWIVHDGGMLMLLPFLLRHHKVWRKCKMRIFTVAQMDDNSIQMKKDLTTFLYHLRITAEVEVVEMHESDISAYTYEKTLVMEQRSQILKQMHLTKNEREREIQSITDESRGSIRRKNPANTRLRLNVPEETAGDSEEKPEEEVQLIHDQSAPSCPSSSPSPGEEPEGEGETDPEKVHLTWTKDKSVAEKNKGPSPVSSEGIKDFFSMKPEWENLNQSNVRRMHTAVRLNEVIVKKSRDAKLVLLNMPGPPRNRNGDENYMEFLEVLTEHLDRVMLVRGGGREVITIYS
ROMK hit retest: human ROMK channel modulation, retest confirmation | shares compounds with ROMK primary | ROMK thallium flux, fluorescence ratio; hits give low values | normalized thallium flux (F/F0 slope) at 10 µM | actives 54% (n = 3,000);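 active = Flux at 10 µM at least 3 SD below or above vehicle control mean in one or both replicates; inconclusive = no clear call, values can overlap the other calls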
Numbers stand for hits. Compounds with a hit are over-represented: about 4% of the library has one in this group of screens.

`COc1ccc(/C=N/OCC(=O)N2CCCC2)c(OC)c1` gave HSV augment inactive, Arbovirus inh inactive, ROMK primary inactive and KCC2 mod inactive.
`CSc1nc2ccc3nc(NC(=O)c4ccc(C)cc4)sc3c2s1` gave Arbovirus inh inactive, Measles CPE inactive and KCC2 mod inactive.
For CN(c1ccccc1)S(=O)(=O)c1cccc(NC(=O)c2ccc3ncsc3c2)c1 the results were HSV augment inactive and ROMK hit retest 0.067.
`Cc1c(C(=O)NNC(=S)Nc2cccc(Cl)c2)nnn1-c1ccccc1` gave HSV augment inactive, Arbovirus inh inactive, ROMK primary inactive, Measles CPE inactive and KCC2 mod inactive.
`CN1N=C(C(C)(C)C)CSC1=Nc1ccccc1` gave HSV augment inactive and KCC2 mod inactive.
Brc1ccc2c(c1)CNc1c(ncnc1N1CCOCC1)O2 was read as HSV augment inactive, Arbovirus inh inactive, Measles CPE inactive, KCC2 mod inactive and ROMK hit retest inactive.
Screening COC(=O)c1ccc(Oc2nc(C)cc(Oc3ccccc3)n2)cc1 returned HSV augment inactive, Arbovirus inh inactive, ROMK primary inactive, Measles CPE inactive and KCC2 mod inactive.
CCN(CC)S(=O)(=O)c1ccc(N2CCOCC2)c(NC(=O)Cc2ccc(Cl)cc2)c1 was read as HSV augment inactive, Arbovirus inh inactive, Measles CPE inactive, KCC2 mod inactive and ROMK hit retest inactive.
For CC(C)(C)NC(=O)CN(C(=O)CSc1nnc(COc2ccccc2)o1)c1cccc(F)c1 the results were HSV augment inactive, Arbovirus inh inactive, ROMK primary -2.7, Measles CPE 31, KCC2 mod inactive and ROMK hit retest inconclusive.
`COc1cc(S(=O)(=O)N2CCN(C(=O)c3ccccc3)CC2)c(OC)cc1Br` gave HSV augment inactive, Arbovirus inh inactive, ROMK primary inactive and KCC2 mod inactive.
Screening CCc1cc(/C(Cc2csc(C)n2)=N/O)c(O)cc1O returned HSV augment inactive, Arbovirus inh inactive, ROMK primary -3.3, Measles CPE inactive, KCC2 mod inactive and ROMK hit retest 0.067.
`CC(=O)c1ccc(O)c(CSc2nncn2C)c1` gave HSV augment inactive, Arbovirus inh inactive, ROMK primary inactive and KCC2 mod inactive.
COc1ccc(CCC(C)NC2C3CC4CC(C3)CC2C4)cc1 (stereo unspecified) was read as Arbovirus inh inactive, Measles CPE inactive, KCC2 mod inactive and ROMK hit retest 0.057.
Screening COc1cc(/C=C(/Sc2nnc(-c3ccc(F)cc3)o2)C(=O)O)ccc1OC(F)F returned HSV augment inactive, Arbovirus inh inactive, ROMK primary -11, KCC2 mod inactive and ROMK hit retest inactive.
COC(=O)c1c(C)oc2ccc(NS(=O)(=O)c3cccs3)cc12 was read as HSV augment inactive, Arbovirus inh inactive, ROMK primary -4.01, Measles CPE inactive, KCC2 mod inactive and ROMK hit retest inconclusive.
Cc1c(C)n(Cc2ccccc2)c2ccc(C(=O)OCCN(C)C)cc12 was read as HSV augment inactive, Arbovirus inh inactive, ROMK primary -3.5, KCC2 mod inactive and ROMK hit retest 0.059.
For COc1ccccc1N1CCN(C(=O)CSc2nnc3c4ccccc4nc(Cc4ccccc4)n23)CC1 the results were HSV augment inactive, Arbovirus inh inactive, Measles CPE inactive, KCC2 mod inactive and ROMK hit retest inactive.
CC(=O)NCc1ccc(C(=O)CCl)cc1 was read as HSV augment inactive, Arbovirus inh inactive, ROMK primary -2, KCC2 mod inactive and ROMK hit retest 0.058.
`O=C(NNC(=O)c1csc(-c2cccnc2)n1)c1ccccc1` gave HSV augment inactive, ROMK primary inactive and KCC2 mod inactive.
Screening COc1ccc(Cn2nc(-c3ccccc3)c(N3CCCCC3)cc2=O)cc1 returned HSV augment inactive, Arbovirus inh inactive, ROMK primary -4.4, KCC2 mod inactive and ROMK hit retest inconclusive.
For COc1ccc2c(c1)C(C)(CCN)C(=O)N2C (stereo unspecified) the results were HSV augment inactive.
`NNC(=S)Nc1ccccc1Cl` gave HSV augment inactive, Arbovirus inh inactive, ROMK primary inactive and KCC2 mod inactive.
For N#C/C(=C\C1=C(N2CCOCC2)C(=C/c2cccc([N+](=O)[O-])c2)/CC1)C(=O)Nc1ccccc1F the results were HSV augment inconclusive, Arbovirus inh inactive, ROMK primary -3.4, Measles CPE inactive, KCC2 mod inactive and ROMK hit retest 0.061.
Clc1ccc(OCCCNCc2ccccc2)c(Br)c1 was read as HSV augment inactive, Arbovirus inh inactive, ROMK primary -3, Measles CPE inactive, KCC2 mod inactive and ROMK hit retest 0.064.
COC(=O)CSc1nc(C)cc(C(F)(F)F)c1C#N was read as HSV augment inactive, Arbovirus inh inactive, Measles CPE inactive, KCC2 mod inactive and ROMK hit retest inactive.
Cc1ccc(SC(C)C(=O)NCc2ccncc2)cc1 (stereo unspecified) was read as HSV augment inactive, Arbovirus inh inactive, ROMK primary 2.53, KCC2 mod inactive and ROMK hit retest inactive.
`CC1CCC2C(=O)N(c3ccc(NC4CCN(Cc5ccccc5)CC4)c([N+](=O)[O-])c3)C(=O)C2C1` (stereo unspecified) gave Arbovirus inh inactive and KCC2 mod inactive.
Screening CC(=O)N(C)Cc1ccc(C(=O)CCl)cc1 returned HSV augment inactive, Arbovirus inh inactive, ROMK primary inactive and KCC2 mod inactive.
Cc1ccc(NC(=O)CSc2ncnc3ccccc23)cc1S(=O)(=O)N1CCCCC1 was read as HSV augment inactive, Arbovirus inh inactive, ROMK primary inactive, Measles CPE inactive and KCC2 mod inactive.
For Cc1ccc(CSc2nc3ccccc3cc2C=O)cc1 the results were HSV augment inactive, Arbovirus inh inactive, Measles CPE inactive, KCC2 mod inactive and ROMK hit retest 0.1.
`Cc1nnc2sc(-c3cccc4ccccc34)nn12` gave HSV augment inactive, Arbovirus inh inactive, ROMK primary -5.2, Measles CPE inactive, KCC2 mod inactive and ROMK hit retest 0.054.
`Fc1ccc(C2=CC(c3ccco3)n3ncnc3N2)cc1` (stereo unspecified) gave Arbovirus inh inactive, ROMK primary -3.14, Measles CPE inactive, KCC2 mod inactive and ROMK hit retest 0.0532.
For COc1ccc(OC)c(-c2cc(-c3cccnc3)nc(N)c2C#N)c1 the results were HSV augment inactive, ROMK primary 3.5, KCC2 mod inactive and ROMK hit retest inactive.
`C=CCn1c(CCNC(=O)c2ccc(Cl)c(Cl)c2)nnc1SCCOc1ccc(OC)cc1` gave HSV augment inactive, Arbovirus inh inactive, Measles CPE inactive and KCC2 mod inactive.
`Clc1ccc2nc3ccccn3c2c1` gave HSV augment inactive, Arbovirus inh inactive, ROMK primary 3.6, Measles CPE inactive and ROMK hit retest inactive.
C/C(=N\NC(=O)COc1ccccc1[N+](=O)[O-])c1cccs1 was read as HSV augment inactive, Arbovirus inh inactive, ROMK primary 1.37 and ROMK hit retest inactive.

Screening data as filed in PubChem.
